Measurements taken from the supplement of paper PMC11732987, “Enantioselective OTUD7B fragment discovery through chemoproteomics screening and high-throughput optimisation” (Communications Chemistry, 2025).

Assays:
Test in all cases: log2 ratio of Biotin-Ahx-Ub-VS probe labelling (fragment/DMSO); higher = less target engagement (more negative = stronger competition), active = hit call of the paper (q ≤ 0.05, log2 ratio ≤ -1)
Conditions in all cases: compound concentration: 200 uM; treatment time: 3 h
USP19 = molecular target: T1, USP19 (UniProt O94966)
T1 sequence (whole entry): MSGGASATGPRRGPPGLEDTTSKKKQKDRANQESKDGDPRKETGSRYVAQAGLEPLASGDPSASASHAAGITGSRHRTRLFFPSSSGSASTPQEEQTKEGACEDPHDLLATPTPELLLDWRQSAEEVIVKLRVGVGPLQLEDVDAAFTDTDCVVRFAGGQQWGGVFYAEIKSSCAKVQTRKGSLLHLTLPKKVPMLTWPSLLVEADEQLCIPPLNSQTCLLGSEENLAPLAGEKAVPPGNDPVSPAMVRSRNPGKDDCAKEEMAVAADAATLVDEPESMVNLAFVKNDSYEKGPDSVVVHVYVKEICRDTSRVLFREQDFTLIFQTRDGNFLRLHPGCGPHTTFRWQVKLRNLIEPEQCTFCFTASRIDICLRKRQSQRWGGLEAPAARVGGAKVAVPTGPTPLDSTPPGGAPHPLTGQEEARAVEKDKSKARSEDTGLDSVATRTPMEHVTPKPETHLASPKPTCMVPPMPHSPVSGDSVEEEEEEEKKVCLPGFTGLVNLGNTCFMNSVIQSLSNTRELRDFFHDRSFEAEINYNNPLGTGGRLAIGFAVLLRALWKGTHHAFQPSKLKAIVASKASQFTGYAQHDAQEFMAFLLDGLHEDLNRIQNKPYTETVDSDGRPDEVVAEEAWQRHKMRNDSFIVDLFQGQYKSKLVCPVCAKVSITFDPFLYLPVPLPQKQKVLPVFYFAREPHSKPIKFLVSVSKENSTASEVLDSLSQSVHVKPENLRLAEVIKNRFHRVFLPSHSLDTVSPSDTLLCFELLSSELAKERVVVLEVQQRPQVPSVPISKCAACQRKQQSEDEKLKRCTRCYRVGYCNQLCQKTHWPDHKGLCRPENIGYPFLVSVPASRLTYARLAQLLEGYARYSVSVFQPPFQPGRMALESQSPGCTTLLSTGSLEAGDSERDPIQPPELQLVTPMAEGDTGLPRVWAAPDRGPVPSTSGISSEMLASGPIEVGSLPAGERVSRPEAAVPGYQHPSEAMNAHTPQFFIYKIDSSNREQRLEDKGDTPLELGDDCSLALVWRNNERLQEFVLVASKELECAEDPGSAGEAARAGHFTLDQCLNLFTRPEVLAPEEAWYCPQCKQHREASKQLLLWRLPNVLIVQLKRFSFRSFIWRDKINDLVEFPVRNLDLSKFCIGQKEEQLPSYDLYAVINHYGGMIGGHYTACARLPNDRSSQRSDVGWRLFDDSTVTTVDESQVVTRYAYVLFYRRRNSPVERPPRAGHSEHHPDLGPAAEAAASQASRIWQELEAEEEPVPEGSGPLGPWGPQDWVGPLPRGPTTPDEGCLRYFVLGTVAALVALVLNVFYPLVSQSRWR
Summary of the method: (§1)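 HEK293T lysate in Tris/CHAPS/IGEPAL buffer with protease inhibitors (495 µg per sample) was given fragment at 200 µM or vehicle for 3 h, in triplicate. It then received Biotin-Ahx-Ub-VS at 0.5 µM final for 1 h. Labelled DUBs were NeutrAvidin-enriched, digested with LysC and trypsin, and run by diaPASEF LC-MS/MS. Values are average log2 fragment/vehicle ratios by unpaired t-test on global-median-normalised Spectronaut quantities of proteins with ≥2 unique peptides.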

USP22 = molecular target: T2, USP22 (UniProt Q9UPT9)
T2 sequence (whole entry): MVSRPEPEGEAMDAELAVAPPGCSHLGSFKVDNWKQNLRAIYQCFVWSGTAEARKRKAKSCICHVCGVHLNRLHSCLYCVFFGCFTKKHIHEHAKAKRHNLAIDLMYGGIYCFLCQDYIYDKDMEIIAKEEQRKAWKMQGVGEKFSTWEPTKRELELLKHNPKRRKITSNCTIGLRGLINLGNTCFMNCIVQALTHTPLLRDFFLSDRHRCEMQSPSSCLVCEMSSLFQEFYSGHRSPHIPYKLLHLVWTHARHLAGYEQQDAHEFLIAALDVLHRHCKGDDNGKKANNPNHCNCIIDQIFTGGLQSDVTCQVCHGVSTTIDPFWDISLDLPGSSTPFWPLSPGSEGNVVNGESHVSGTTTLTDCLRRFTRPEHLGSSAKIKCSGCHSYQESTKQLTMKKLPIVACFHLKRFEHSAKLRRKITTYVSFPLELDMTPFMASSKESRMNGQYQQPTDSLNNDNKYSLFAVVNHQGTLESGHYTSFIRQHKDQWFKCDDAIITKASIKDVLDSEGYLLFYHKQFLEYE
Summary of the method: as §1

USP24 = USP24 (UniProt Q9UPU5)
Summary of the method: as §1

USP25 = molecular target: T3, USP25 (UniProt Q9UHP3)
T3 sequence (whole entry): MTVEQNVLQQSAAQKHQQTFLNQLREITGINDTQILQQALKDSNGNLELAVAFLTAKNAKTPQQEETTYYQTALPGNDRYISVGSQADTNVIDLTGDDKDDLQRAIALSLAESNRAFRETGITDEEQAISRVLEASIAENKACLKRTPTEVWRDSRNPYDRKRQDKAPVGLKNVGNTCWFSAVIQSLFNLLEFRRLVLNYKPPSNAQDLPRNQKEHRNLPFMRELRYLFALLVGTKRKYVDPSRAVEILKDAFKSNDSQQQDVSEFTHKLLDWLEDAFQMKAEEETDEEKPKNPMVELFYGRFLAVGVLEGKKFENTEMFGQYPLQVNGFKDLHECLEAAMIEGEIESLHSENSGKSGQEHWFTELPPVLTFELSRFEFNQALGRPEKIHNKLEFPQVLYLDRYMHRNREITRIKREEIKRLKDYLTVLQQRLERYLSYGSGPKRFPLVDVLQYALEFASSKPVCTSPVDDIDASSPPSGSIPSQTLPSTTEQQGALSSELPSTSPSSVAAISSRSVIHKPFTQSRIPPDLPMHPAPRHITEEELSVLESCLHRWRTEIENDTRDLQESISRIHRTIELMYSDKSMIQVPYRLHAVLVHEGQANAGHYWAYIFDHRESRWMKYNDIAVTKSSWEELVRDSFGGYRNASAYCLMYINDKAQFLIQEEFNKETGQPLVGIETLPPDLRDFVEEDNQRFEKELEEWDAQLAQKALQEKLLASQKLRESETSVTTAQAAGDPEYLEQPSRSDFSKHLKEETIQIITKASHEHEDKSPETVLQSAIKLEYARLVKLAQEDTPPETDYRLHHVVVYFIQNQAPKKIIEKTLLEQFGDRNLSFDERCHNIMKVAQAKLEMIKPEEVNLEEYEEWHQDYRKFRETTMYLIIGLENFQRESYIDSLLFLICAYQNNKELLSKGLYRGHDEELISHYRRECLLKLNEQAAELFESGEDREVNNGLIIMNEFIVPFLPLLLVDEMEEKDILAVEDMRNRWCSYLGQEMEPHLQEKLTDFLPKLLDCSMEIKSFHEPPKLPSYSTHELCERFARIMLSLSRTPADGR
Summary of the method: as §1

USP28 = molecular target: T4, USP28 (UniProt Q96RU2)
T4 sequence (whole entry): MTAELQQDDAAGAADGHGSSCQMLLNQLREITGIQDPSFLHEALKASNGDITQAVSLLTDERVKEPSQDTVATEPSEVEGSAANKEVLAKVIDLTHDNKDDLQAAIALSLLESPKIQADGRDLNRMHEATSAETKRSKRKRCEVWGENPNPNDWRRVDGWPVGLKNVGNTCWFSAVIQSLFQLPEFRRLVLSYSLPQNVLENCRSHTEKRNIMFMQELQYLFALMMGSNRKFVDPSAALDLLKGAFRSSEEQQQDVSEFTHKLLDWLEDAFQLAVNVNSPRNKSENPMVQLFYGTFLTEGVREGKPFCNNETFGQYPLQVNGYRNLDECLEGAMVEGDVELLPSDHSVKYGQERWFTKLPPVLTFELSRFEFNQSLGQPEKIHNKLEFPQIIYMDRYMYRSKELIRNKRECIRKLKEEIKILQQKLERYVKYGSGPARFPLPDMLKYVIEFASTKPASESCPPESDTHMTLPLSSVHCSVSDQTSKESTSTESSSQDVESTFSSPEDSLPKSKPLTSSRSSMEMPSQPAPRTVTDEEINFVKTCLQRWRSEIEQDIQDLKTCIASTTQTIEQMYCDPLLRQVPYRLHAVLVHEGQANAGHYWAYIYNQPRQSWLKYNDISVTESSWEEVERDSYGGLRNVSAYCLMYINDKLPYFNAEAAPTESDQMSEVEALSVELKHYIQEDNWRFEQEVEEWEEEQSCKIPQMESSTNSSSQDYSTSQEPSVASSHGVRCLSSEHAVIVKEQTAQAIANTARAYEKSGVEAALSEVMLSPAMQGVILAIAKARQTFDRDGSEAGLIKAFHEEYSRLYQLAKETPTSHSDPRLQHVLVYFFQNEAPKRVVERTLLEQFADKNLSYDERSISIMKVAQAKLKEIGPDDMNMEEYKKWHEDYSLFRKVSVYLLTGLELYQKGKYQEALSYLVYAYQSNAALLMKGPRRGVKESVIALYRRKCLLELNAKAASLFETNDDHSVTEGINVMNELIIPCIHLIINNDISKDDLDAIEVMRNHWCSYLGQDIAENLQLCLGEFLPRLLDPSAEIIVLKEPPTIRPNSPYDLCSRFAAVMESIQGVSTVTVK
Summary of the method: as §1

Measured: log2 ratio of Biotin-Ahx-Ub-VS probe labelling

Sequence of USP24 (Q9UPU5 whole entry): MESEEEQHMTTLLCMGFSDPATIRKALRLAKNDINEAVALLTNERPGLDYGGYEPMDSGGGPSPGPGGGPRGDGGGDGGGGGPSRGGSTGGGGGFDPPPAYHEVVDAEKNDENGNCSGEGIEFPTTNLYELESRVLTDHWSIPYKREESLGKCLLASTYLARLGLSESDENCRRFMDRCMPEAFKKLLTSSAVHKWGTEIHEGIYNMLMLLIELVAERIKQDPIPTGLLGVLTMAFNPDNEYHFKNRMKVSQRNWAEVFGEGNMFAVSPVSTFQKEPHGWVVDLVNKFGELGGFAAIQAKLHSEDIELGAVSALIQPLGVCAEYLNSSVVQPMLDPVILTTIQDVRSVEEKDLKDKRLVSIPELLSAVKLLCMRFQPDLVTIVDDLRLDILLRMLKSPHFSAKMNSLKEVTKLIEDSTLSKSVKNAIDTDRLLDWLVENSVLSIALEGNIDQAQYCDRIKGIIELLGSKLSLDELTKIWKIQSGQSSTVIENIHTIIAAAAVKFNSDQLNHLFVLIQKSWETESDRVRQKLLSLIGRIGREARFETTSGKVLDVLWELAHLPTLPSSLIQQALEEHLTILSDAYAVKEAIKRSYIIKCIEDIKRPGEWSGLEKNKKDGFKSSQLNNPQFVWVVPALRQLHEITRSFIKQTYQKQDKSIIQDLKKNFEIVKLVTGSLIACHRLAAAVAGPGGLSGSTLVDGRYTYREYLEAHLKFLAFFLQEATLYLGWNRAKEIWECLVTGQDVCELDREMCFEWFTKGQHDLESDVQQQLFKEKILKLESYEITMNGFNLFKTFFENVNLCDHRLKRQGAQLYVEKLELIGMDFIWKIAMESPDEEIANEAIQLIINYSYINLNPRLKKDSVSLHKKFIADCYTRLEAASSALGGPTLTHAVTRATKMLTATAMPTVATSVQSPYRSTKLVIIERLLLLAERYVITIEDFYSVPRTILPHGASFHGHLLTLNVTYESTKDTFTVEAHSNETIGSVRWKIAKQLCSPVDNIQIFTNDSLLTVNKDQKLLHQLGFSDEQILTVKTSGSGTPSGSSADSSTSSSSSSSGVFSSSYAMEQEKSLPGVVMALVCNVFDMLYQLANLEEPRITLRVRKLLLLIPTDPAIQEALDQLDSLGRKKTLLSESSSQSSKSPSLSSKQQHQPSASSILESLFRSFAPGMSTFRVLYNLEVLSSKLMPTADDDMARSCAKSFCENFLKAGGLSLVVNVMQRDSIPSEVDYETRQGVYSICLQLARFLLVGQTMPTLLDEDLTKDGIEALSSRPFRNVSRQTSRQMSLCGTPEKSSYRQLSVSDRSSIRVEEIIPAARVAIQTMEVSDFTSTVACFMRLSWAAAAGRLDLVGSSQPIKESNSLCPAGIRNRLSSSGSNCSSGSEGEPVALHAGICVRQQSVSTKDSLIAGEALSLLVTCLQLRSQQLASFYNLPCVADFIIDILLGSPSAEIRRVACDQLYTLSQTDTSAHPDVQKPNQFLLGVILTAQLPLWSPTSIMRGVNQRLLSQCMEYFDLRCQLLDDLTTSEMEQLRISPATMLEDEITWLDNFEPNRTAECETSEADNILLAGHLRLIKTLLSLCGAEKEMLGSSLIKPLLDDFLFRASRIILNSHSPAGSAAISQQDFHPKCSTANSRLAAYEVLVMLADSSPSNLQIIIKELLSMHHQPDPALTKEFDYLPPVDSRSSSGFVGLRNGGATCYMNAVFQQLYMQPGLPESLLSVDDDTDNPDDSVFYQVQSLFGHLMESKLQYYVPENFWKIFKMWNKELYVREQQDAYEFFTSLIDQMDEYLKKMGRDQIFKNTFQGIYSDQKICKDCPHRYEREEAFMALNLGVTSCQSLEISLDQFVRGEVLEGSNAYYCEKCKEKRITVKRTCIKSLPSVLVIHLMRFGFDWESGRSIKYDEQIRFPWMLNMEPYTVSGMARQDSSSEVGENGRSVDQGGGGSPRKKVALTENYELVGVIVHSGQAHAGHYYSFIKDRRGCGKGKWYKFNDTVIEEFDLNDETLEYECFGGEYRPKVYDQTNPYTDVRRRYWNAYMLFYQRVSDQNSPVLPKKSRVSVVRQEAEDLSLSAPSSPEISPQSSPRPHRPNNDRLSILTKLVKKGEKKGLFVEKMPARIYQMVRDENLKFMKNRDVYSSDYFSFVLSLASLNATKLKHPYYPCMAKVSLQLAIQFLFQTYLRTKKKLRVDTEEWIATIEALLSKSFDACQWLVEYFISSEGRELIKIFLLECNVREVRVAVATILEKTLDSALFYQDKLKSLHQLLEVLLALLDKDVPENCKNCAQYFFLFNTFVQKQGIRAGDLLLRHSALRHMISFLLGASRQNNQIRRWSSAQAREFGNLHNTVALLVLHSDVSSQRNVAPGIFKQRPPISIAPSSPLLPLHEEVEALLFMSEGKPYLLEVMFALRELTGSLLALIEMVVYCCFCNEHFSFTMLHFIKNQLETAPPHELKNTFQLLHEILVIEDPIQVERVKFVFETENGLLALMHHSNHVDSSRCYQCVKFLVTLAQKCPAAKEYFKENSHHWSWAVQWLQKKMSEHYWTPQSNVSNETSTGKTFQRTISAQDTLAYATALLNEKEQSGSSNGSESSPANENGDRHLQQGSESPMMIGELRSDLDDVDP

O=C(CCl)Nc1nnc(CC(F)(F)F)o1
inactive: USP19 -0.39 | USP22 -0.0202 | USP24 -0.372 | USP25 -0.777 | USP28 -0.479
